Results reported in PubChem BioAssay (EPA / NIEHS).
Active and inactive are the calls of the source. How the source made its calls: active means hit-call score of the fitted dose curve at least 0.9, where 1 is the maximum; inactive means score below 0.9.

read-out: Heat shock 70 kDa protein 1 (HSPA1A), gene 3303; experiment: LTEA_HepaRG_HSPA1A: Life Technologies and Expression Analysis (LTEA) Assay for Heat shock 70 kDa protein 1 (HSPA1A) using HepaRG (AID 2283502); details: mRNA level, 48 h; actives raise or lower the signal
Procedure, shortened: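 Readout is HSPA1A transcript level by microfluidic qRT-PCR, normalized to three housekeeping genes and analysed for gain or loss of signal relative to 0.5% DMSO. Human HepaRG cultures received test chemicals for 48 h at up to 100 uM.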

Sequence of Hypoxia-inducible factor 1-alpha (Homo sapiens) (Q16665 whole entry, looked up): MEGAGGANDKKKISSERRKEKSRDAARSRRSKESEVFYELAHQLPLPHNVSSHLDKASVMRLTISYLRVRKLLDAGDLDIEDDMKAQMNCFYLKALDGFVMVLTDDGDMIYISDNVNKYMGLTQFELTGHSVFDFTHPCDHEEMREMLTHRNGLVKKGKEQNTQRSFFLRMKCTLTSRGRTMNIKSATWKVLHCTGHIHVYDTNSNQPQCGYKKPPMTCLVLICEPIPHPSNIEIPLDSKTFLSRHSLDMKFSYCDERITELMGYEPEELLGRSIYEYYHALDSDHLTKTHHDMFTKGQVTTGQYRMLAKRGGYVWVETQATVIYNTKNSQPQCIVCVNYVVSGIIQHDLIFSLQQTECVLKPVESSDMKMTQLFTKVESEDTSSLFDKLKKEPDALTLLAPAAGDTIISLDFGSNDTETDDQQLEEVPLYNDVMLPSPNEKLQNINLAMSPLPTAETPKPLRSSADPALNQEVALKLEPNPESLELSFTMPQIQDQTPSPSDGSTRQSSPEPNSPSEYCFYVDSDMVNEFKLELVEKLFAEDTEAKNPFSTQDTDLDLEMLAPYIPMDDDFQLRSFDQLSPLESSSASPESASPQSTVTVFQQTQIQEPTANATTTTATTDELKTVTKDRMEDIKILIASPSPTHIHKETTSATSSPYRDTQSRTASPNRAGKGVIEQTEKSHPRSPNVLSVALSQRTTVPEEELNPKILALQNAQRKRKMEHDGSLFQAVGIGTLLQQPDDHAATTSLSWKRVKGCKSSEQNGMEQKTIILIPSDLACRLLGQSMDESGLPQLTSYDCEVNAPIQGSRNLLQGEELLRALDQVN

Row | SMILES | outcome
1 | COC(=O)NS(=O)(=O)c1ccc(N)cc1 | inactive
2 | Nc1c(Cl)c(F)nc(OCC(=O)O)c1Cl | inactive
3 | Clc1cccc(C(Cl)(Cl)Cl)n1 | inactive
4 | CS(=O)(=O)c1ccc(C(=O)C2C(=O)CCCC2=O)c([N+](=O)[O-])c1 | inactive
5 | O=C(O)c1c(Cl)ccc2cc(Cl)cnc12 | inactive
6 | CNC(=O)Oc1cccc2ccccc12 | inactive
7 | CC(C)Oc1cccc(NC(=O)c2ccccc2C(F)(F)F)c1 | inactive
8 | CN=C=S | inactive
9 | CO/N=C(/C1=NOCCO1)c1ccccc1Oc1ncnc(Oc2ccccc2Cl)c1F | inactive

read-out: Hypoxia-inducible factor 1-alpha (Homo sapiens) (UniProt Q16665); experiment: LTEA_HepaRG_HIF1A: Life Technologies and Expression Analysis (LTEA) Assay for Hypoxia-inducible factor 1 (HIF1A) Trancription factor using HepaRG (AID 2283503); details: mRNA level, 48 h; actives raise or lower the signal
Procedure, shortened: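 Differentiated HepaRG cells in serum-free induction medium exposed 48 h, in duplicate, to 8-point half-log series from 100 uM in 0.5% DMSO. HIF1A mRNA measured by TaqMan qRT-PCR, normalized to ACTB/GAPDH/POLR2A, fitted bidirectionally versus DMSO.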

Row | SMILES | outcome
10 | Cc1c(COC(=O)[C@@H]2[C@H](/C=C(\Cl)C(F)(F)F)C2(C)C)cccc1-c1ccccc1 | inactive
11 | Nc1c(Cl)c(Cl)nc(C(=O)O)c1Cl | inactive
12 | CC(C)NC(=O)N1CC(=O)N(c2cc(Cl)cc(Cl)c2)C1=O | inactive
13 | Cn1c(-c2ccccc2)cc(-c2ccccc2)[n+]1C | inactive
14 | COC(=O)c1c(C(F)F)nc(C(F)(F)F)c(C2=NCCS2)c1CC(C)C | inactive
15 | Clc1nc(Cl)nc(Nc2ccccc2Cl)n1 | inactive
16 | COc1cc(OC)nc(NC(=O)NS(=O)(=O)c2ncccc2OCC(F)(F)F)n1 | inactive
17 | Cc1cc(C)nc(Nc2ccccc2)n1 | inactive
18 | O=c1n(Cl)c(=O)n(Cl)c(=O)n1Cl | inactive
19 | CSC(=O)c1c(C(F)F)nc(C(F)(F)F)c(C(=O)SC)c1CC(C)C | inactive
20 | C=C(C)CN(CC)c1c([N+](=O)[O-])cc(C(F)(F)F)cc1[N+](=O)[O-] | inactive
21 | CCOc1cc(C(C)(C)C)ccc1C1COC(c2c(F)cccc2F)=N1 (stereo not given) | inactive
22 | O=C(Nc1ccccc1-c1ccc(Cl)cc1)c1cccnc1Cl | inactive
23 | COP(=O)(OC)O/C(C)=C/C(=O)N(C)C | inactive
24 | CC(C)Nc1nc(Cl)nc(NC(C)C)n1 | inactive
25 | COP(=S)(OC)Oc1ccc([N+](=O)[O-])c(C)c1 | inactive
26 | COP(=S)(OC)SCn1nnc2ccccc2c1=O | inactive
27 | C=CCOC(=O)C(C)(C)OC(=O)c1cc(-n2c(=O)cc(C(F)(F)F)n(C)c2=O)ccc1Cl | inactive

Row | SMILES | outcome
28 | CCSC(=O)N1CCCCCC1 | inactive
29 | CC(C)C1(C)N=C(c2ncccc2C(=O)O)NC1=O (stereo not given) | inactive
30 | Nc1cnn(-c2ccccc2)c(=O)c1Cl | inactive
31 | CC(C)N1C(=O)N(c2ccccc2)CSC1=NC(C)(C)C | inactive
32 | COC(=O)NS(=O)(=O)c1ccc(N)cc1 | inactive
33 | Nc1c(Cl)c(F)nc(OCC(=O)O)c1Cl | inactive
34 | Clc1cccc(C(Cl)(Cl)Cl)n1 | inactive
35 | Cc1cnc(C2=NC(C)(C(C)C)C(=O)N2)c(C(=O)O)c1 (stereo not given) | inactive
36 | CS(=O)(=O)c1ccc(C(=O)C2C(=O)CCCC2=O)c([N+](=O)[O-])c1 | inactive
37 | O=C(O)c1c(Cl)ccc2cc(Cl)cnc12 | inactive
38 | COC(=O)NC(=S)Nc1ccccc1NC(=S)NC(=O)OC | inactive
39 | CNC(=O)Oc1cccc2ccccc12 | inactive
40 | COC(=O)N(C(=O)N1CO[C@@]2(C(=O)OC)Cc3cc(Cl)ccc3C2=N1)c1ccc(OC(F)(F)F)cc1 | inactive
41 | CC(C)Oc1cccc(NC(=O)c2ccccc2C(F)(F)F)c1 | inactive
42 | CN=C=S | inactive
43 | CCC(C)n1c(=O)[nH]c(C)c(Br)c1=O (stereo not given) | inactive
44 | CO/N=C(/C1=NOCCO1)c1ccccc1Oc1ncnc(Oc2ccccc2Cl)c1F | inactive

read-out: 3-Hydroxy-3-Methylglutaryl-CoA Synthase 2 (HMGCS2), HMGCS2 (gene 3158); experiment: LTEA_HepaRG_HMGCS2: Life Technologies and Expression Analysis (LTEA) Assay for 3-Hydroxy-3-Methylglutaryl-CoA Synthase 2 (HMGCS2) using HepaRG (AID 2283504); details: mRNA level, 48 h; actives raise or lower the signal
Procedure, shortened: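 Expression of HMGCS2 in human HepaRG liver cells is measured by qRT-PCR 48 h after dosing (highest 100 uM, half-log series, 0.5% DMSO). Values come from bidirectional concentration-response fitting with DMSO as baseline.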

Row | SMILES | outcome | AC50
45 | Cc1c(COC(=O)[C@@H]2[C@H](/C=C(\Cl)C(F)(F)F)C2(C)C)cccc1-c1ccccc1 | inactive | 
46 | Nc1c(Cl)c(Cl)nc(C(=O)O)c1Cl | inactive | 
47 | CC(C)NC(=O)N1CC(=O)N(c2cc(Cl)cc(Cl)c2)C1=O |  | 13.2 µM (active)
48 | Cn1c(-c2ccccc2)cc(-c2ccccc2)[n+]1C |  | 35 µM (active)
49 | COC(=O)c1c(C(F)F)nc(C(F)(F)F)c(C2=NCCS2)c1CC(C)C | inactive | 
50 | Clc1nc(Cl)nc(Nc2ccccc2Cl)n1 | inactive | 
51 | COc1cc(OC)nc(NC(=O)NS(=O)(=O)c2ncccc2OCC(F)(F)F)n1 | inactive | 
52 | Cc1cc(C)nc(Nc2ccccc2)n1 | inactive | 
53 | O=c1n(Cl)c(=O)n(Cl)c(=O)n1Cl | inactive | 
54 | CSC(=O)c1c(C(F)F)nc(C(F)(F)F)c(C(=O)SC)c1CC(C)C |  | 85.8 µM (active)
55 | C=C(C)CN(CC)c1c([N+](=O)[O-])cc(C(F)(F)F)cc1[N+](=O)[O-] | inactive | 
56 | CCOc1cc(C(C)(C)C)ccc1C1COC(c2c(F)cccc2F)=N1 (stereo not given) |  | 46.9 µM (active)
57 | O=C(Nc1ccccc1-c1ccc(Cl)cc1)c1cccnc1Cl |  | 52.5 µM (active)
58 | COP(=O)(OC)O/C(C)=C/C(=O)N(C)C | inactive | 
59 | CC(C)Nc1nc(Cl)nc(NC(C)C)n1 |  | 23.6 µM (active)
60 | COP(=S)(OC)Oc1ccc([N+](=O)[O-])c(C)c1 | inactive | 
61 | COP(=S)(OC)SCn1nnc2ccccc2c1=O | inactive | 
62 | C=CCOC(=O)C(C)(C)OC(=O)c1cc(-n2c(=O)cc(C(F)(F)F)n(C)c2=O)ccc1Cl | inactive | 

Row | SMILES | outcome | AC50
63 | CNC(=O)N(C)c1nnc(C(C)(C)C)s1 | inactive | 
64 | CCSC(=O)N1CCCCCC1 | inactive | 
65 | CC(C)C1(C)N=C(c2ncccc2C(=O)O)NC1=O (stereo not given) | inactive | 
66 | Nc1cnn(-c2ccccc2)c(=O)c1Cl | inactive | 
67 | CC(C)N1C(=O)N(c2ccccc2)CSC1=NC(C)(C)C |  | 75.5 µM (active)
68 | COC(=O)NS(=O)(=O)c1ccc(N)cc1 | inactive | 
69 | Nc1c(Cl)c(F)nc(OCC(=O)O)c1Cl | inactive | 
70 | Clc1cccc(C(Cl)(Cl)Cl)n1 | inactive | 
71 | Cc1cnc(C2=NC(C)(C(C)C)C(=O)N2)c(C(=O)O)c1 (stereo not given) | inactive | 
72 | CS(=O)(=O)c1ccc(C(=O)C2C(=O)CCCC2=O)c([N+](=O)[O-])c1 | inactive | 
73 | O=C(O)c1c(Cl)ccc2cc(Cl)cnc12 | inactive | 
74 | COC(=O)NC(=S)Nc1ccccc1NC(=S)NC(=O)OC | inactive | 
75 | CNC(=O)Oc1cccc2ccccc12 | inactive | 
76 | COC(=O)N(C(=O)N1CO[C@@]2(C(=O)OC)Cc3cc(Cl)ccc3C2=N1)c1ccc(OC(F)(F)F)cc1 |  | 40 µM (active)
77 | CC(C)Oc1cccc(NC(=O)c2ccccc2C(F)(F)F)c1 | inactive | 
78 | CN=C=S | inactive | 
79 | CCC(C)n1c(=O)[nH]c(C)c(Br)c1=O (stereo not given) |  | 29.2 µM (active)
80 | CO/N=C(/C1=NOCCO1)c1ccccc1Oc1ncnc(Oc2ccccc2Cl)c1F |  | 21.9 µM (active)
